# In PubChem BioAssay (EPA / NIEHS):
# Where “and” joins values, the source holds several entries; their conditions need not be identical. Equal values may be shown once. Calls of active or inactive are those of the source. How the source made its calls: active means hit-call score of the fitted dose curve at least 0.9, where 1 is the maximum; inactive means score below 0.9.
# Read-out: E-selectin (Homo sapiens) (UniProt P16581)
# Experiment: BSK_LPS_Eselectin: BioMAP Diversity Plus: LPS Assay for Eselectin Biomarker Activity (AID 2283077)
# Conditions: primary human HUVEC with PBMC; actives raise or lower the signal
# Procedure: BSK_LPS is a cell-based, multiplexed-readout assay that uses umbilical vein endothelium and peripheral blood mononuclear cells, a human vascular primary cell co-culture, with measurements taken at 24 hours after chemical dosing in a 96-well plate.BSK_LPS_Eselectin is an assay component measured in the BSK_LPS assay. It measures E-selectin antibody related to regulation of gene expression using ELISA technology.Data from the assay component BSK_LPS_Eselectin was analyzed into 1 assay endpoint. This assay endpoint, BSK_LPS_Eselectin, was analyzed with bidirectional fitting relative to DMSO as the negative control and baseline of activity. Using a type of binding reporter, gain or loss-of-signal activity can be used to understand changes in the signaling as they relate to the gene SELE. Furthermore, this assay endpoint can be referred to as a primary readout, because this assay has produced multiple assay endpoints where this one serves a signaling function. To generalize the intended target to other relatable targets, this assay endpoint is annotated to the cell adhesion molecules intended target family, where the subfamily is selectins.
# The levels of cell surface (or secreted, indicated by the prefix "s") biomarker endpoints were measured by ELISA. Overt cytotoxicity to cells in confluent adherent cultures (all systems other than the BT system) was assessed by measuring total protein levels using sulforhodamine B (SRB) staining in parallel cultures at the time of biomarker measurements, indicated as SRB endpoints. For proliferation assays for adherent cell types, individual cell types are cultured at sub-confluence and relative cell numbers quantified by SRB staining at time points optimized for each system (48 h: 3C and CASM3C systems; 72 h: BT and HDF3CGF systems; 96 h: SAg system). SRB was performed by staining cells with 0.1% SRB after fixation with 10% TCA and reading wells at 560 nm.Viability and proliferation of PBMC (T cells) was quantified by Alamar Blue reduction for the SAg and BT systems. For PBMC viability (referred to as PBMC Cytotoxicity within the assay endpoint names), cells were plated (75,000/well in a 96-well plate) and then chemical samples added for 1 h before addition of activators, SEB and TSST-1 (20 ng/mL final concentration each). Cells were incubated for 90 h. Then, Alamar Blue (20 uL/well) (Invitrogen, Cat DAL1100) was added for 6 h, and the plates were read with a fluorescence microplate reader at 546/580 nm (excitation/emission). For PBMC proliferation, cells were plated and activated as above but incubated for only 16 h prior to addition of Alamar Blue. Plates were read after 6 h.
# Chain of E-selectin (Homo sapiens) (P16581 whole entry, looked up): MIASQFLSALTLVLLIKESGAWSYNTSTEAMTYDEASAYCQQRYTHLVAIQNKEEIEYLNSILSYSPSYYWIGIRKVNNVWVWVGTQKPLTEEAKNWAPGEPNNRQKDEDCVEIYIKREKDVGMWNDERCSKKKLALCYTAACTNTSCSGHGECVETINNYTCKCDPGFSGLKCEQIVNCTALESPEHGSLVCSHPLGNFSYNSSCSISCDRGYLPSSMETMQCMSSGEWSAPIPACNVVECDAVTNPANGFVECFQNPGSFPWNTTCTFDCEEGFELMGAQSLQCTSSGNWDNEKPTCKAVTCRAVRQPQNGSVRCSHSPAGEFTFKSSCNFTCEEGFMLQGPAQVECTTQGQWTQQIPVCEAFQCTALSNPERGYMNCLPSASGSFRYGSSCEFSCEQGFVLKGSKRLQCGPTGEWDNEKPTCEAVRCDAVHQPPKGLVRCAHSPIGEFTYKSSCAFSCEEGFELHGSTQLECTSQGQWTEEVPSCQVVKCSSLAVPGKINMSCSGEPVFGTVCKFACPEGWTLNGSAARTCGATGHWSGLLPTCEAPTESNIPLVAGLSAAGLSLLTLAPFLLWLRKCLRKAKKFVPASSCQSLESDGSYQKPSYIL
Structure (SMILES),outcome,AC50
COC(=O)c1ccccc1S(=O)(=O)NC(=O)Nc1nc(OC(F)F)cc(OC(F)F)n1,inactive,–
CC(C)(C)[C@@H](O)[C@@H](Cc1ccc(Cl)cc1)n1cncn1,inactive,–
c1ccc(Nc2ccccc2)cc1,inactive,–
CCC(C)OC(=O)N1CCCCC1CCO (stereo not given),inactive,–
CCOC(=O)C(C)Oc1ccc(Oc2cnc3cc(Cl)ccc3n2)cc1 (stereo not given),inactive,–
CSC(=O)c1cccc2nnsc12,inactive,–
COC(=O)c1ccc(CNS(C)(=O)=O)cc1S(=O)(=O)NC(=O)Nc1nc(OC)cc(OC)n1,inactive,–
C[C@]12C[C@H](O)[C@H]3[C@@H](CCC4=CC(=O)CC[C@@]43C)[C@@H]1CC[C@@H]2C(=O)CO,inactive,–
COC(=O)c1ccc(I)cc1S(=O)(=O)NC(=O)Nc1nc(C)nc(OC)n1,inactive,–
N#CSCSc1nc2ccccc2s1,–,3.96 µM (active) and 8.13 µM (active)
O=C(Nc1ccc([N+](=O)[O-])cc1Cl)c1cc(Cl)ccc1O,inactive,–
O=C(O)c1ccccc1,inactive,–
CCN(CC)C(=O)c1cccc(C)c1,inactive,–
Cc1nn(C)c(Oc2ccccc2)c1C=NOCc1ccc(C(=O)OC(C)(C)C)cc1,inactive,–
C=CCOC(Cn1ccnc1)c1ccc(Cl)cc1Cl (stereo not given),inactive,–
COC(=O)CSc1cc(N=c2sc(=O)n3n2CCCC3)c(F)cc1Cl,inactive,–
CCSC(=O)N(CC(C)C)CC(C)C,inactive,–
CCOC(=O)[C@H](C)Oc1ccc(Oc2nc3ccc(Cl)cc3o2)cc1,inactive,–
O=C(c1ccccc1)C1CCCCC1,inactive,–
CC(=O)[C@H]1CC[C@H]2[C@@H]3CCC4=CC(=O)CC[C@]4(C)[C@H]3CC[C@]12C,–,25.3 µM (active)

Structure (SMILES),outcome,AC50
CCCN(CCC)C(=O)SCC,inactive,–
N[C@@H](Cc1cc(I)c(Oc2ccc(O)c(I)c2)c(I)c1)C(=O)O,–,13.6 µM (active)
CCN(Cc1c(F)cccc1Cl)c1c([N+](=O)[O-])cc(C(F)(F)F)cc1[N+](=O)[O-],inactive,–
COC(=O)c1cccc(C)c1S(=O)(=O)NC(=O)Nc1nc(OCC(F)(F)F)nc(N(C)C)n1,inactive,–
CCOC(=O)C(C)Oc1ccc(Oc2nc3ccc(Cl)cc3o2)cc1 (stereo not given),inactive,–
CCOC(=O)COc1cc(-n2ncc(C(F)(F)F)c(C)c2=O)c(F)cc1Cl,inactive,–
CC(=O)S[C@@H]1CC2=CC(=O)CC[C@]2(C)[C@H]2CC[C@@]3(C)[C@@H](CC[C@@]34CCC(=O)O4)[C@H]12,–,22.5 µM (active)
c1ccc2[nH]c(-c3cscn3)nc2c1,inactive,–
OB(O)O,inactive,–
CC(C)(c1ccc(O)cc1)c1ccc(O)cc1,inactive,–
COc1nc(C)nc(NC(=O)NS(=O)(=O)c2ccccc2OCCCl)n1,inactive,–
C[C@]12CC[C@@H]3c4ccc(O)cc4C[C@@H](CCCCCCCCCS(=O)CCCC(F)(F)C(F)(F)F)[C@H]3[C@@H]1CC[C@@H]2O (stereo not given in full),inactive,–
O=C(c1ccc(O)cc1O)c1ccc(O)cc1O,inactive,–
CCCCOC(=O)C(C)Oc1ccc(Oc2ccc(C(F)(F)F)cn2)cc1 (stereo not given),inactive,–
CCCCC(CC)COC(=O)c1ccccc1C(=O)O (stereo not given),inactive,–
CC1(C)C(C=C(Cl)Cl)C1C(=O)OCc1cccc(Oc2ccccc2)c1 (stereo not given),inactive,–
COC(=O)c1c(Cl)nn(C)c1S(=O)(=O)NC(=O)Nc1nc(OC)cc(OC)n1,inactive,–
CC(C)CCCCCCc1ccc(O)cc1,–,12.1 µM (active)
S=C(S)NCCNC(=S)S.[Mn+2].[S-]C([S-])=NCCN=C([S-])[S-].[Zn+2],inactive,–
CCCOC(=O)c1ccc(C(=O)OCCC)nc1,inactive,–
